Results on 97 molecules are retold here after PubChem BioAssay AID1445 (SRMLSC, 2008).

The campaign covered roughly 220,000 compounds. About 910 (0.41%) were called active.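 How the source made its calls: active means primary inhibition above the hit cutoff, then over 50% inhibition at one or more dose response concentrations (cut at about 23% in these data, passing the limit was not always enough); inconclusive means conflicting primary data, or primary hits not chosen for dose response; inactive means low primary inhibition, or under 50% at every dose.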 The full list was thinned out, with actives kept by preference. Measured potencies and affinities stand elsewhere.

Sequence of Aminopeptidase N (Plasmodium falciparum (isolate 3D7)) (O96935 whole entry, looked up): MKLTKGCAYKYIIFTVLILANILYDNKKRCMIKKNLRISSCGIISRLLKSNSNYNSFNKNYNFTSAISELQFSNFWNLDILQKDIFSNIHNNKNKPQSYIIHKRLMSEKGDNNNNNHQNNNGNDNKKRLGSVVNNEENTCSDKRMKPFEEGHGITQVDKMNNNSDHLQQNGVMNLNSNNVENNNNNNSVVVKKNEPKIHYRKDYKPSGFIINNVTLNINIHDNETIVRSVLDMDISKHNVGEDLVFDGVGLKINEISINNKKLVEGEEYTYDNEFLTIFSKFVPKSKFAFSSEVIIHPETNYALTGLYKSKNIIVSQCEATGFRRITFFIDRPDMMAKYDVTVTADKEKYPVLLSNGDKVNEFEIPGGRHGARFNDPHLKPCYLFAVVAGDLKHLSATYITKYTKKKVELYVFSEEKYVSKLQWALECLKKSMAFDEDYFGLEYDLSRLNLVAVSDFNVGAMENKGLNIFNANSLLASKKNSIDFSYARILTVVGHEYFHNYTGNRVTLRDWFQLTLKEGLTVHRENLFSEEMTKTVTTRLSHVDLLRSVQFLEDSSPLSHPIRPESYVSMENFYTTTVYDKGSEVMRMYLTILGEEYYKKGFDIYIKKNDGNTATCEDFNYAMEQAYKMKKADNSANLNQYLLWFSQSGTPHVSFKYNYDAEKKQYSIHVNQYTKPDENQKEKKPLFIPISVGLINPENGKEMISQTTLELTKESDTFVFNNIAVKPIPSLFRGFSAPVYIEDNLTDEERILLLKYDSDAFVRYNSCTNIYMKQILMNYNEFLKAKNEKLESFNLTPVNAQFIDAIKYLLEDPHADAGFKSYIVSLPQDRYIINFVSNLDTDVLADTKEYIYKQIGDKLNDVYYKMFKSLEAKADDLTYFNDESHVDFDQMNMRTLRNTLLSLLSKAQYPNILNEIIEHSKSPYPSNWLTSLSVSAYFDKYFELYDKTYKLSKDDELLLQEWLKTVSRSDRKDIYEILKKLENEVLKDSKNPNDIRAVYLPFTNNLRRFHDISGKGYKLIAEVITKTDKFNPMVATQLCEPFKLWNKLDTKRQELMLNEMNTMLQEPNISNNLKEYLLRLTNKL

This assay addresses Aminopeptidase N (Plasmodium falciparum (isolate 3D7)) (UniProt O96935). Description: malaria alanyl aminopeptidase activity blockers – biochemical, fluorogenic H-Leu-NHMec substrate, 1536-well (AID 1445).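 Further: plate controls were DMSO full reaction for no effect and no enzyme background for full effect.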 Conditions: recombinant M1AAP, H-Leu-NHMec fluorogenic kinetic assay; at 30 µM, active compounds read high unless noted.
`COc1ccc2nc(SCc3ccccc3C)nc(C)c2c1`: the inhibition (in general, the drop in the measured response relative to a control, in per cent) was 2.23% (inactive). With `O=C(O)c1ccc(CNC(=O)c2ccccc2NC(=O)c2ccc([N+](=O)[O-])cc2)cc1`, the inhibition was 1.28% (inactive). For `CC(C)(C)c1cc(C(=O)N/N=C/c2ccccc2O)n(-c2ccccc2)n1` the value was 11.1% (inactive). As for `Cc1[nH]c(=O)c(C#N)c2c1CSC(C)(C)C2`, the inhibition is 9.75% (inactive). Consider `CCOC(=O)Cn1nc(C)c(NC(=O)COc2ccccc2[N+](=O)[O-])c1C`, for which the inhibition was 0.47% (inactive).

With `O=C(O)C(CC1CCCCC1)N1CCS(=O)(=O)CC1` (configuration not stated), the inhibition is -6% (inactive).

As for `O=C(NCCc1ccccc1)C1CCN(C(=O)c2sccc2-n2cccc2)CC1`, the inhibition was 5.4% (inactive). As for `O=C(CSc1ncn[nH]1)Nc1ccccc1-c1ccccc1`, the inhibition was -4.4% (inactive). Under `O=C(Cc1nn[nH]n1)NCc1ccccc1Cl` stands 1.85% (inactive); under `O=C(NCc1ccco1)C1CCCN(S(=O)(=O)c2cccc3nsnc23)C1` (configuration not stated), 5.11% (inactive); under `CC(C)CCNC(=O)CNC(=S)N(Cc1ccccc1)Cc1cccnc1`, -3.15% (inactive).

With `Cn1c(SCC(=O)N2CCOCC2)nnc1-c1cccc(NC(=O)c2ccccc2)c1`, the inhibition is 16.6% (inactive). Turning to `Cc1ccc(S(=O)(=O)NN=C2CCN(Cc3ccccc3)CC2)cc1`, the inhibition was 4.22% (inactive). Regarding `C=CCn1c(CNC(=O)c2ccccc2F)nnc1SCc1nc2ccccc2c(=O)[nH]1`, the inhibition is 7.18% (inactive). `Cc1occc1C(=O)N/N=C/c1ccccn1`: the inhibition was 3.01% (inactive). On to `COc1ccc(NC(=O)c2ccc(S(=O)(=O)N(C)C)cc2)cc1OC`, for which the inhibition was -1.14% (inactive). Turning to `CCNS(=O)(=O)c1ccc(NC(=O)CC(C)c2ccccc2)cc1` (configuration not stated), the inhibition is 1.21% (inactive). As for `CC(=O)Nc1ccc(NC(=O)CSc2nc3nc(-c4cccs4)cc(C(F)(F)F)c3c(=O)[nH]2)cc1`, the inhibition was 13.8% (inactive). `COc1ccc(NC(=O)C23CC4CC(C2)CC(c2ccccc2)(C4)C3)c(OC)c1`: the inhibition is -2.32% (inactive).

For the molecule `Cc1cccc(-c2c3c(=O)n(C)c(=O)n(C)c3cn2C(C)(C)C)c1`, the inhibition is 7.14% (inactive). Regarding `O=C(Nc1ccc2c(c1)OCCO2)C1CCN(S(=O)(=O)c2ccc3c(c2)OCCO3)CC1`, the inhibition was 9.64% (inactive). As to `COc1ccccc1C(=O)NNC(=O)c1ccc(Cl)cc1`, the inhibition is -4.03% (inactive). Under `O=C(COc1ncnc2ccccc12)N1CCN(S(=O)(=O)c2ccc(Cl)cc2)CC1` stands -2.49% (inactive). For the molecule `COC(=O)[C@H](CC(C)C)NC(=O)NCc1ccc(Cl)cc1`, the inhibition was 5.26% (inactive). Consider `CCc1ccc(NC(=O)COc2ccc(/C=C(/C#N)c3nc4ccccc4[nH]3)cc2OC)cc1`, for which the inhibition is 11% (inactive). Regarding `Cc1ccc(S(=O)(=O)c2c(C)nn(C(C)(C)C)c2OC(=O)c2ccc(Br)o2)cc1`, the inhibition is 19.6% (inactive). For `CCc1ccc2[nH]c(=O)c(CN(CCN(CC)CC)C(=O)NC3CCCCC3)cc2c1` the value was 6.76% (inactive). `O=C(Nc1nccs1)c1csc2c1CCCC2`: the inhibition is 8.61% (inactive). For `COc1cccc(/C=C2\SC(N)=NC2=O)c1OS(=O)(=O)c1ccccc1` the value was 12.7% (inactive); for `COC(=O)c1ccc(OS(=O)(=O)N(C)C)cc1`, -0.39% (inactive). As for `CCN(CC)S(=O)(=O)c1ccc(C(=O)Nc2ccc3c(c2)OCCO3)cc1`, the inhibition was 4.24% (inactive). For `COc1cc(/C=N/NC(=O)C(Cc2c[nH]c3ccccc23)NC(=O)OCC(C)C)cc([N+](=O)[O-])c1OCc1ccccc1` (configuration not stated) the value was 9.91% (inactive); for `C=CCn1c(CNc2ccc(C)cc2)nnc1SCC(=O)N/N=C/c1ccc(O)cc1`, 14.4% (inactive).

In the case of `COc1ccc(S(=O)(=O)N(C)C)cc1NCC(=O)Nc1ccc(Br)cc1F`, the inhibition is 7.15% (inactive). Consider `CCn1c(SCC(=O)N/N=C/c2cc(OC)c(O)c(OC)c2)nc2ccccc21`, for which the inhibition is 3.33% (inactive).

For the molecule `Cc1ccccc1OCC(=O)NNC(=O)Nc1ccccc1`, the inhibition is 11.5% (inactive).

With `O=c1[nH]c(SCc2ccccc2Cl)nc2c1CCCC2`, the inhibition was -3.65% (inactive). As for `CCCCn1nnnc1NCc1cccnc1`, the inhibition was 4.66% (inactive). Under `CCN(CC)NC(=S)Nc1ccccc1` stands -2.71% (inactive); under `CSc1nnc(-c2cc[n+](C)cc2)n1CCO`, -2.01% (inactive); under `O=C1NC(=S)N/C1=C\c1cccc([N+](=O)[O-])c1`, -1.35% (inactive).

Consider `CCOC(=O)c1c(C)nc2ccc(Cl)cc2c1-c1ccccc1`, for which the inhibition was 5.75% (inactive). Turning to `Cc1nn(-c2ccc3ccccc3c2)c(=O)c2ccccc12`, the inhibition is 0.56% (inactive). In the case of `O=C1OC(c2cccs2)=N/C1=C\c1ccc(-c2cccc(Cl)c2)o1`, the inhibition is 24.5% (active). On to `COc1ccc(Cl)cc1NC(=S)N1CCN(S(C)(=O)=O)CC1`, for which the inhibition was 5.32% (inactive). Regarding `O=C1c2ccccc2C(=O)N1c1ccc(-c2nc3ccccc3o2)cc1`, the inhibition is -1.24% (inactive). As for `C=CCn1c(-c2ccc(F)cc2)n[nH]c1=S`, the inhibition was 4.9% (inactive).

`COc1ccc(OC)c(C(=O)c2c(C)oc3cc([N+](=O)[O-])c(O)c([N+](=O)[O-])c23)c1`: the inhibition is 7.96% (inactive).

In the case of `CCCCC(CC)CNC(=O)c1cccs1` (configuration not stated), the inhibition is -3.27% (inactive).

For `COc1ccc2nc(SCC(=O)N3CCCCC3)c(C#N)cc2c1`, the inhibition is 19.1% (inactive). As for `CCOC(=O)CSc1nc2cc(C(=O)NCc3ccco3)ccc2c(=O)n1-c1ccc(F)cc1`, the inhibition was 4.72% (inactive). As for `Cc1cc(C)n(CC(=O)N/N=C/c2ccc([N+](=O)[O-])s2)n1`, the inhibition was 13.2% (inactive). `C=CCn1c(COc2ccc(Cl)cc2)nnc1SCC(=O)N/N=C/c1cccc(O)c1`: the inhibition was 6.07% (inactive). As for `O=C(Nc1cccc(-c2cn3cccnc3n2)c1)c1ccc(Br)o1`, the inhibition is 2.48% (inactive).

With `O=C1CCn2nc(-c3ccc(Cl)cc3)cc2N1`, the inhibition is 0.78% (inactive).

As for `CN(C)c1nc(-c2ccc([N+](=O)[O-])cc2)cs1`, the inhibition is 4.18% (inactive). For the molecule `CCc1cc2ccc(C)cc2nc1SCC(=O)Nc1cc(OC)c(OC)cc1C(=O)O`, the inhibition was 17.6% (inactive).

For `Brc1ccccc1-c1csnn1`, the inhibition was 2.07% (inactive).

As to `CCOC(=O)c1ccc(NC(=O)CSc2ncccn2)cc1`, the inhibition is 25.8% (active). `CN(CC(=O)Nc1ccc(F)cc1)C(=O)COc1ccc(C(=O)c2ccccc2)cc1`: the inhibition was 2.01% (inactive). As for `CCOc1cc(/C=N\NC(=O)c2ccc(C)nc2)cc([N+](=O)[O-])c1O`, the inhibition was 19.1% (inactive).

With `O=S(=O)(Nc1cccc(S(=O)(=O)N2CCCCCC2)c1)c1ccccc1`, the inhibition is -2% (inactive). As for `CN1C(=O)/C(=C/c2coc3ccc(O)cc3c2=O)SC1=S`, the inhibition was -2.96% (inactive). Consider `Cc1ccccc1C(=O)N1CCN(c2ccc(NC(=O)c3cccnc3)cc2)CC1`, for which the inhibition was 1.42% (inactive). `Cn1c(SCC(=O)c2ccc(F)cc2)nnc1-c1cnccn1`: the inhibition was -2.54% (inactive). For the molecule `COc1ccc(CCNC(=O)c2cc(-c3ccc(C)c(C)c3O)n[nH]2)cc1OC`, the inhibition was 0.7% (inactive).

On to `COc1ccccc1Nc1nc(N)nc(CN2CCC(C)CC2)n1`, for which the inhibition is 3.95% (inactive). With `COc1ccccc1CNC(=O)CN1CCC(NC(=O)c2ccccc2F)CC1`, the inhibition is 8.21% (inactive). For `COc1cc(/C=N/NC(=O)c2cccnc2)ccc1OCC(=O)Nc1c(C)cc(C)cc1C` the value was 5.36% (inactive). With `O=C(Oc1c(Cl)cc(Cl)c2ccccc12)N1CCCC1`, the inhibition was 13.6% (inactive). With `Cc1ccc(S(=O)(=O)c2nc(NCCCn3ccnc3)sc2Cl)cc1`, the inhibition was 1.08% (inactive). As to `Cc1ccc(NC(=O)NC2=NN(c3ccccc3)C(=O)/C2=C2/CCCN2C)cc1`, the inhibition was 8.56% (inactive). As to `COc1cc(C2c3c(-c4ccccc4)n[nH]c3C(=O)N2c2ccc(C(=O)O)cc2)ccc1O` (configuration not stated), the inhibition is 14.8% (inactive). In the case of `CC1CCCCC1NC(=O)CSc1nnc(CNC(=O)c2ccccc2)n1C` (configuration not stated), the inhibition was -2.54% (inactive). On to `CCC(C)(C(=O)NC1CCCCC1)N(CC1CCCO1)C(=O)CNC(=O)c1ccccc1` (configuration not stated), for which the inhibition was 4.25% (inactive). In the case of `O=C(CSc1ccccc1)Nc1ccc(S(=O)(=O)Nc2ncccn2)cc1`, the inhibition is 3.64% (inactive).

For the molecule `CCCOC(=O)c1ccc(Cl)c(NC(=O)c2cccnc2)c1`, the inhibition is 8.87% (inactive). Turning to `CC(C)(O)C(=O)N=Nc1c(O)[nH]c2ccccc12`, the inhibition is 1.86% (inactive). Under `COc1ccc(-c2cc(C#N)nc(Oc3ccc(Cl)cc3)n2)cc1` stands 6.45% (inactive); under `O=C(COC(=O)CCc1ccc(S(=O)(=O)N2CCOCC2)cc1)NCc1ccccc1Cl`, -2.82% (inactive).

Turning to `Cc1ccc(NC(=O)CCNS(=O)(=O)c2cc(Br)cnc2N)c(Cl)c1`, the inhibition is 6.45% (inactive).

Regarding `O=C(CSc1nnc(-c2ccccc2)n1Cc1ccccc1)NNC(=O)c1ccccc1O`, the inhibition was 16.1% (inactive). `Cc1nc(N)sc1C(=O)N/N=C/c1ccccc1[N+](=O)[O-]`: the inhibition is 5.94% (inactive). For the molecule `COc1cccc(NC(=O)CSc2nc3n[nH]c(C)c3c(=N)n2-c2cccc(OC)c2)c1`, the inhibition was 1.29% (inactive).

`CC(C)C[C@H](NC(=O)c1nc[nH]c1C(=O)NC1CCN(C(=O)OC(C)(C)C)CC1)C(=O)OCc1ccccc1`: the inhibition is -9.66% (inactive).

Regarding `CC(=O)Nc1ccc(OCC(O)Cn2c(CO)nc3ccccc32)cc1` (configuration not stated), the inhibition was 6.49% (inactive). On to `Cc1c(N/C=C/C(=O)c2ccc(Cl)cc2)c(=O)n(-c2ccccc2)n1C`, for which the inhibition is 4.02% (inactive). As for `CCCc1nc2ccccc2c(=O)n1/N=C/c1ccc(O)cc1`, the inhibition was -1.67% (inactive). Turning to `Cc1nn(C(=O)N2CCCCC2)c(C)c1CN1C(=O)c2ccccc2C1=O`, the inhibition is -0.2% (inactive).

For the molecule `COC(=O)/C(=C\Nc1cccc(Cl)c1C)c1ncc(C(F)(F)F)cc1Cl`, the inhibition was -7.97% (inactive). `Cc1ccc2oc(=O)n(Cc3ccccc3OC(C)C)c2c1`: the inhibition is 1.91% (inactive). `C/C(Cl)=C\Cn1c(O)c(N=O)c2ccccc21`: the inhibition is -2.4% (inactive). For the molecule `CC(C)C(=O)NC(=S)Nc1ccc(S(=O)(=O)Nc2nccs2)cc1`, the inhibition is 2.01% (inactive). On to `O=C(Nc1ccc(-n2cnnn2)cc1)C1CCCN1C(=O)NC1CCCCC1` (configuration not stated), for which the inhibition is 3.93% (inactive). As for `N#C/C(=N\Nc1ccccc1)C(=N)N1CCCCC1`, the inhibition was -1.69% (inactive). For `CCN(CC)CCCOC(=O)c1ccc(OC)cc1O` the value was 1.55% (inactive). Under `CC(=O)Nc1ccccc1-c1nc2ccc(C(=O)N3CCN(c4cccc(C)c4)C(C)C3)cc2[nH]c1=O` (configuration not stated) stands 6.05% (inactive).
